Experimental data taken from PubChem BioAssay.
Records with an inconclusive call do not appear. Calls of active or inactive are those of the source. Unless noted, no cut-off is given here; in the data, nearly all actives have AC50 up to about 26 µM.

Assays:
[1] = growth inhibition of DIPG glioma cells, dose response, cell-based, SU-DIPG-XVII, MIPE5.0, CellTiter-Glo, qHTS (AID 1347060); conditions: SU-DIPG-XVII viability, CellTiter-Glo ATP luminescence;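 for AC50: cells exposed to compound for 48 hours before viability readout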
[2] = viability loss in pontine glioma line – cell-based, SU-DIPG-XXV, MIPE5.0, CellTiter-Glo, qHTS, dose response (AID 1347065); conditions: CellTiter-Glo ATP luminescence;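 note: cells exposed to compound for 48 hours before ATP readout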
[3] = JHH-DIPG-1 glioma cell viability, MIPE5.0 library, CellTiter-Glo luminescence, qHTS (AID 1347067); conditions: JHH-DIPG-1 glioma viability, CellTiter-Glo ATP luminescence;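 note: cells exposed to compound for 48 hours before readout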
[4] = SU-DIPG-XXV glioma cell viability, MIPE5.0 library, qHTS (AID 1347068; cut-off not given, nearly all actives have IC50 up to about 30 µM;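 for IC50: cells exposed to compound for 48 hours before viability readout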)
[5] = sensitizers of A549 cells to miR-34 induction, primary screen, imaging, A549 dox-inducible miR-34, nuclei and caspase counts (AID 1347080;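 active = compounds whose cell count with miR-34 switched on is under 0.7 times the count with it off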); conditions: A549 miR-34 inducible, Hoechst nuclei count, 48 h
[6] = survival rescue of mitochondrial mutant cells in low glucose, primary screen, MELAS cybrids, Rieske KO mouse fibroblasts, CellTiter-Glo (AID 1508586;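 active = mean z-score across replicates of 1.96 or higher in either the MELAS or the Rieske mutant cell line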;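 note: z relative to plate mean and SD of compound and empty wells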)
[7] = SU-DIPG-VI glioma cell viability, MIPE4.0 library, CellTiter-Glo luminescence, qHTS (AID 1347066; cut-off not given, nearly all actives have AC50 up to about 30 µM;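 note: cells exposed to compound for 48 hours before readout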); conditions: CellTiter-Glo ATP luminescence

FC(F)(F)c1ccc(CNc2ccc(Cc3c[nH]c4ncccc34)cn2)cc1
inactive: outcome [4]
active: AC50 [1] 16.6 µM | AC50 [2] 20.9 µM | AC50 [3] 18.6 µM

CNc1nc(C)nc(N[C@H]2CCC[C@@H](C(=O)NCc3ccc(C#N)cc3C(F)(F)F)C2)n1
inactive: outcome [1] | outcome [2] | outcome [3] | outcome [4]

CCN(C)S(=O)(=O)Nc1ccc(F)c(C(=O)c2c[nH]c3ncc(-c4cnc(C5CC5)nc4)cc23)c1F
active: AC50 [1] 14.8 µM | AC50 [2] 7.42 µM | AC50 [3] 16.6 µM | IC50 [4] 16.6 µM

Cn1cc(-c2c[nH]c3ncnc(N4CCOCC4)c23)cn1
inactive: outcome [1] | outcome [2] | outcome [3] | outcome [4]

Cc1cc(OCc2nnc(SC3CCCC3)n2-c2cccnc2)ccc1-c1ccc(S(C)(=O)=O)cc1
1100: cell count ([5]; measured here: total cells with miR-34 induction, stronger effect = lower value)
0.499: fold change ([5]; measured here: relative caspase fold change +Dox/-Dox)
1250: cell count ([5]; measured here: total cells without miR-34 induction)
inactive: outcome [4] | fold change ([5]; stronger effect = lower value, cell number ratio, induced over uninduced) 0.88 | z-score ([6]; MELAS cybrid survival, CellTiter-Glo 48 h, stronger effect = higher value) 0.698
active: AC50 [1] 8.33 µM | AC50 [2] 8.33 µM | AC50 [3] 2.09 µM
-0.0239: z-score ([6]; Rieske KO mouse fibroblast survival, CellTiter-Glo 72 h)

O=C(Nc1nccs1)C(c1cc(F)ccc1O)N1Cc2ccccc2C1=O (stereo not drawn)
inactive: outcome [1] | outcome [2] | outcome [3] | outcome [4]

COCCNCc1ccc(-c2cc3nccc(Oc4ccc(NC(=S)NC(=O)Cc5ccc(F)cc5)cc4F)c3s2)nc1
active: AC50 [1] 7.42 µM | AC50 [2] 4.17 µM | AC50 [3] 7.42 µM | IC50 [4] 9.34 µM

CCCCCCCCCCCCCCCCOCCCOP(=O)(O)COC(CO)Cn1ccc(N)nc1=O (stereo not drawn)
inactive: outcome [1] | outcome [2] | outcome [3] | outcome [4]

Cn1nccc1Nc1nccc(-c2cc3c(s2)C(C)(C)N(CCN2CCOCC2)C3=O)n1
active: AC50 [1] 5.25 µM | AC50 [2] 10.5 µM | AC50 [3] 2.09 µM
inactive: outcome [4]

C=CC(=O)Nc1cccc(C)c1Nc1ncc2cc(-c3c(Cl)c(OC)cc(OC)c3Cl)ccc2n1
active: AC50 [1] 14.8 µM | AC50 [2] 9.34 µM | AC50 [3] 13.2 µM | IC50 [4] 9.34 µM

O=C(NCC(=O)N1CC[C@H](NC2CCC(O)(c3ccc(-c4ncccn4)cn3)CC2)C1)c1cccc(C(F)(F)F)c1 (stereo partly drawn)
inactive: outcome [1] | outcome [2] | outcome [3] | outcome [4]

CN[C@@H](C)C(=O)N[C@H](C(=O)N1CCC[C@H]1c1nc(C(=O)c2ccc(F)cc2)cs1)C1CCCCC1
inactive: outcome [1] | outcome [2] | outcome [3] | outcome [4]

COC1CCC(N2C(=O)CNc3ncc(-c4ccc(C(C)(C)O)nc4)nc32)CC1 (stereo not drawn)
active: AC50 [1] 9.34 µM | AC50 [2] 11.8 µM | AC50 [3] 16.6 µM | IC50 [4] 14.8 µM

CCCS(=O)(=O)c1nc(NC2CC2)cc(-c2ccc3c(ccn3C3CC(C)(C)NC(C)(C)C3)c2)n1
active: AC50 [1] 3.93 µM | AC50 [2] 2.78 µM | AC50 [3] 2.78 µM | IC50 [4] 3.12 µM

Cc1c(F)cc(C(=O)NC2CC2)cc1-c1c(F)cn2c(C(C)(C)C)nnc2c1F
inactive: outcome [1] | outcome [2] | outcome [3] | outcome [4]

CCCC1OC2C[C@H]3[C@@H]4CCC5=CC(=O)C=C[C@]5(C)[C@H]4C(O)C[C@]3(C)[C@]2(C(=O)CO)O1 (stereo partly drawn)
inactive: outcome [1] | outcome [7] | outcome [4]

C/C(=C\c1csc(C)n1)[C@@H]1C[C@@H]2O[C@]2(C)CCC[C@H](C)[C@H](O)[C@@H](C)C(=O)C(C)(C)[C@@H](O)CC(=O)N1
active: AC50 [1] 0.0148 µM | AC50 [2] 0.0118 µM | IC50 [4] 3.32 µM

[2H]C([2H])(Nc1nc(-c2ccccc2C([2H])(C([2H])([2H])[2H])C([2H])([2H])[2H])ncc1C)c1ccc(-n2ccnn2)cc1
inactive: outcome [1] | outcome [2] | outcome [4]

Cc1[nH]nc2ncc(C(=O)N3CCC[C@H]3c3ccc(Cl)cc3)cc12
inactive: outcome [1] | outcome [2] | outcome [4]
